In PubChem BioAssay AID624330 (Southern Research Specialized Biocontainment Screening …, 2012):
Out of some 340,000 compounds screened, about 2,100 (0.62%) were called active.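 The calls were made as follows: active = first-screen hits whose inhibition reached a set limit at any dose in the follow-up dose series; inconclusive = inhibition above the set first-screen limit but never retested; inactive = the rest.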 These entries were drawn from the full list. Measured potencies and affinities stand elsewhere.

The molecules below were run against Rac GTPase-activating protein 1 (Homo sapiens) (UniProt Q9H0H5) (assay: MgcRacGAP GTPase-activating activity inhibitors, confirmation, biochemical, ADP Hunter fluorescence, primary and confirmatory (AID 624330;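 also: fluorescence reports GDP produced by GAP-driven GTP hydrolysis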)). Conditions: MgcRacGAP-stimulated Rac1 GTP hydrolysis, at 30 µM, stronger effect = higher value, GST-tagged Rac1 F28L mutant substrate.
Chain of Rac GTPase-activating protein 1 (Homo sapiens) (Q9H0H5 whole entry, looked up): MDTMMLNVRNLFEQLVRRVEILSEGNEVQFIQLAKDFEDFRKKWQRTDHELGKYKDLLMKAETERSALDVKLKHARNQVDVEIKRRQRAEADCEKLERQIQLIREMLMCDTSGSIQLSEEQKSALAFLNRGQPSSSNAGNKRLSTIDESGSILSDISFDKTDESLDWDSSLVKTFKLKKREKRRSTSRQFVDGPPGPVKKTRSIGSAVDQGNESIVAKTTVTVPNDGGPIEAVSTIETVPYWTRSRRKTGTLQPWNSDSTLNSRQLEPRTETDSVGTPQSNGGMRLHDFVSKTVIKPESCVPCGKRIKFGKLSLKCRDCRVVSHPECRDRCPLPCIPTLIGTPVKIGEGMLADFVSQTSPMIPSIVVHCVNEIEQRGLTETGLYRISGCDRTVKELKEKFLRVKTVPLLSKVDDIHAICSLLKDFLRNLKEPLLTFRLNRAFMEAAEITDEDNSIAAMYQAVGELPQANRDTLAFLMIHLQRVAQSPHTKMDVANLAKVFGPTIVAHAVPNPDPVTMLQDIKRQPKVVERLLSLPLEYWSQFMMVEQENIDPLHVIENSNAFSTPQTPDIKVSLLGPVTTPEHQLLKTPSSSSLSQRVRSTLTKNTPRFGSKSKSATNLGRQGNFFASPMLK

inhibition, inactive:
Nc1cc(Cl)ccc1Oc1ccccc1 11.6%
Nc1cc(Cl)ccc1Oc1ccc(Cl)cc1 0.58%
COc1ccc(C(=O)COC(=O)CNC(=O)c2ccccc2)cc1F 4.02%
CCOC(=O)c1cnc(SCC(=O)Nc2cc(OC)ccc2OC)nc1N 3.73%
CSCCC(NC(=O)c1ccccc1Cl)C(=O)NCc1ccncc1 (centres undefined) 6.71%
CC1CCCN(CCOc2ccc(Br)cc2)C1 (centres undefined) 12%
CC1CCCN(CCCOc2ccccc2-c2ccccc2)C1 (centres undefined) 18.1%
O=C(/C=C/c1ccco1)NCC1CCCO1 (centres undefined) 19.1%
CC(C)(C)C(=O)Cn1c(=O)n(-c2ccc(F)cc2F)c(=O)c2sccc21 13.1%
CNC(=S)N1N=C(c2ccc(C)cc2)CC1c1ccc(OC)c(OC)c1 (centres undefined) 2.99%
COC(=O)C[C@H]1c2cc(F)ccc2S(=O)(=O)N1c1ccc(N(C)C)cc1 22.8%
CC(=O)C[C@H]1c2cc(C(F)(F)F)ccc2S(=O)(=O)N1c1ccc(N(C)C)cc1 16.3%
COc1ccc(-n2ncc3c2CC(C)(C)CC3NC(=O)CCn2cncn2)cc1 (centres undefined) 4.79%
COc1ccc(-n2c(=O)c3c(C)c(C)sc3n(Cc3cccc(F)c3)c2=O)c(OC)c1 9.42%
Cc1cccc(NC(=O)CC(C)(C)C)c1 5.55%
CC(=O)Nc1ccccc1 3.65%
Cc1ccc(S(=O)(=O)Nc2ccc(Nc3ccccc3)cc2)cc1 24.2%
CC(=O)Nc1ccc(NC(=O)Nc2ccccc2)cc1 -3.27%
CC(=O)Nc1ccc(NS(=O)(=O)c2ccccc2)cc1 5.08%
CC(=O)Nc1cccc(NC(=O)c2ccccc2OCc2ccccc2)c1 9.89%
CC(C)(C)CC(=O)Nc1ccc(C(N)=O)cc1 5.87%
O=C(Nc1ccccc1)c1ccccc1OCc1ccc(F)cc1 13.5%
COc1cc(-c2ccccc2)[nH]c(=S)n1 9.57%
CC(Sc1nc(=O)cc(N)n1CCc1ccccc1)C(=O)NCc1ccccc1 (centres undefined) 3.88%
COc1cccc(NC=C2C(=O)OC(C)(C)OC2=O)c1 6.91%
Cc1cc(C(=O)NNC(=S)NCC2CCCO2)cs1 (centres undefined) 9.6%
COc1ccc2c(CC(=O)Nc3nc(C)cs3)coc2c1 7.58%
Cc1ccc(C(=O)N(CC(=O)Nc2ccc(Cl)c(Cl)c2)Cc2ccco2)cc1 2.86%
O=C(CSc1nc(C(F)(F)F)cc(=O)[nH]1)N1CCCCCC1 -0.68%
CC(C)Cn1c(SCC(=O)c2ccc(Cl)s2)nnc1-c1ccco1 11.6%
CC1CC(C)CN(c2cc(=O)n(Cc3ccc(F)cc3)c(=O)[nH]2)C1 (centres undefined) 6.97%
COc1ccc(NC(=O)CN(C)S(=O)(=O)c2cccs2)cc1 16%
CCOC(=O)c1nn(-c2ccccc2F)c(-c2ccccc2)c1C(=O)c1ccccc1 5.32%
O=C(Nc1ccc(Nc2ccccc2)cc1)C(Cl)Cl 25.5%
O=C(O)c1ccccc1C(=O)Nc1ccc(Br)c(C(F)(F)F)c1 8.86%
Cc1cccc(NC(=O)c2ccccc2C(=O)O)c1 3.78%
O=C(O)c1ccccc1C(=O)Nc1ccccc1 -1.51%
CC(OC(=O)COc1ccc(Nc2ccccc2)cc1)C(=O)N(C)c1ccccc1 (centres undefined) 24.6%
CC(C)C(=O)Nc1ccc(C(=O)c2ccccc2)cc1 4.76%
CC(=O)c1ccc(NC(=O)C(C)OC(=O)COc2ccc(C#N)cc2)cc1 (centres undefined) 3.94%
O=C(O)c1ccccc1-c1ccccc1C(=O)Nc1ccccc1 8.32%
Cc1cccc(NS(=O)(=O)c2cccc(C(=O)N3CCCCCC3)c2)c1 7.68%
CCOc1ccc(NC(=O)c2cccs2)c([N+](=O)[O-])c1 9.62%
COc1ccc(COC(=O)N/N=C/c2cccs2)cc1 0.62%
Cc1ccc(/C=C2/SC(=S)N(CCCC(=O)Nc3cc([N+](=O)[O-])ccc3O)C2=O)cc1 3.56%
CCN(CC)CCNS(=O)(=O)c1ccc(Cl)cc1 5.79%
Cc1cc2ncn(-c3ncnc4sc(C)c(C)c34)c2cc1C 6.72%
CC1CCN(C(=O)c2nc[nH]c2C(=O)O[C@H](C)c2ccccc2)CC1 9.03%
Oc1ccc(NCc2cccc(OCc3ccc(F)cc3)c2)cc1 3.64%
CCCC(=O)Nc1ccc(Nc2ccccc2)cc1 22.6%
CC(=O)Nc1ccc(S(=O)(=O)Nc2nc3ccccc3nc2Nc2ccccc2)cc1 4.86%
O=C(Nc1ccccc1)C1CCCCC1 -3.44%
O=C(Nc1ccccc1)c1ccc(NC(=O)C2CC2)cc1 3.78%
CC(C)CC(=O)Nc1ccc(Nc2ccccc2)cc1 22.4%
CC(=O)Nc1ccc(S(=O)(=O)Nc2nc3ccccc3nc2Nc2ccc(O)c(C(=O)O)c2)cc1 9.87%
Oc1ccc(NCc2cccc(OCc3ccccc3)c2)cc1 9.79%
O=C(COC(=O)CNC(=O)c1ccccc1F)Nc1ccc2c(c1)OCO2 4.84%
COC(=O)c1cc(Nc2cc(C)c3ccc(O)cc3n2)cc(C(=O)OC)c1 11.8%
COc1nc(-c2ccccc2)nc(C)c1CC(=O)O 9.59%
Cc1ccc(S(=O)(=O)/N=C(/c2ccc(F)cc2)N(C)C)cc1 8.12%
COCCN(Cc1nc(C2(c3ccc(C)cc3)CCCC2)no1)C(C)C -3.53%
CCOc1ccc(N2C(=O)Nc3ccc(Br)cc3C2(O)C(=O)NCCCN(C)C)cc1 (centres undefined) 8.07%
COC(=O)C(CC(=O)c1ccc(C)cc1)n1cccn1 (centres undefined) 11.3%
CCOC(=O)c1cnc2ccccc2c1Nc1cccc(C(=O)O)c1 -0.21%
